In the supplement of paper PMC11732987, “Enantioselective OTUD7B fragment discovery through chemoproteomics screening and high-throughput optimisation” (Communications Chemistry, 2025):

Key:
Assay in all cases: log2 ratio of Biotin-Ahx-Ub-VS probe labelling (fragment/DMSO); higher = less target engagement (more negative = stronger competition), active = hit call of the paper (q ≤ 0.05, log2 ratio ≤ -1)
Conditions in all cases: compound concentration: 200 uM; treatment time: 3 h
USP19 = target: T1, USP19 (UniProt O94966)
T1 sequence (whole entry): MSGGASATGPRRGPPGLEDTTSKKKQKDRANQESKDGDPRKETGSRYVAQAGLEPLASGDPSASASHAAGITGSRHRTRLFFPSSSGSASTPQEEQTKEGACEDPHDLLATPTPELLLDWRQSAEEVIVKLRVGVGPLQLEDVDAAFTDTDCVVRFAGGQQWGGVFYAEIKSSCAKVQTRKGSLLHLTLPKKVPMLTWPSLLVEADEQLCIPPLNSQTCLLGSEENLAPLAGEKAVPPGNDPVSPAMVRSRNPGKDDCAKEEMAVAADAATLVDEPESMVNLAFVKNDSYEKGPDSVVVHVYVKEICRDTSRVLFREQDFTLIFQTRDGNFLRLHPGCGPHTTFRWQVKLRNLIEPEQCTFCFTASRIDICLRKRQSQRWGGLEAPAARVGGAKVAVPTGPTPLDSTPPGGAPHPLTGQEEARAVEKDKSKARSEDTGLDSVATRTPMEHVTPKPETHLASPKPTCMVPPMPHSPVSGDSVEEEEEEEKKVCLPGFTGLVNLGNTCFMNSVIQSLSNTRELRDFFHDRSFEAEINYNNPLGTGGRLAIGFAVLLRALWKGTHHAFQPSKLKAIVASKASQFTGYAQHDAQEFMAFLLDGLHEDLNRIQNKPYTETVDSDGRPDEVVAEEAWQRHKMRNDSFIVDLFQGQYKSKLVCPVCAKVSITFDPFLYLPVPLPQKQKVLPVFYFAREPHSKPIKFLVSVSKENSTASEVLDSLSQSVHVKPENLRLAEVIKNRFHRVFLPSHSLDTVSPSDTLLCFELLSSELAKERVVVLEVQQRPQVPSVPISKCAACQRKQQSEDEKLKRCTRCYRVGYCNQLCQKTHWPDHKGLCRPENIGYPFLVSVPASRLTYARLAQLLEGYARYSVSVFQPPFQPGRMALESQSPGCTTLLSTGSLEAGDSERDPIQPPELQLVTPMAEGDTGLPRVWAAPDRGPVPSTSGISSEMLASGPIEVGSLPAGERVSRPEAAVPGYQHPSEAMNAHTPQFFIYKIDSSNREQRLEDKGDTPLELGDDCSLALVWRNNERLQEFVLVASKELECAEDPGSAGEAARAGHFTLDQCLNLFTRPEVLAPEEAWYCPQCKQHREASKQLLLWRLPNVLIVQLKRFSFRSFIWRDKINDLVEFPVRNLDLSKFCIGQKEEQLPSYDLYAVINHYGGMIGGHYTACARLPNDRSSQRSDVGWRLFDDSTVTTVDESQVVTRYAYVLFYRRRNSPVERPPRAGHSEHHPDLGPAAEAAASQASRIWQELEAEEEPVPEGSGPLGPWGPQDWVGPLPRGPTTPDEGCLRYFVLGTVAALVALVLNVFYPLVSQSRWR
How it was run: (§1)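 HEK293T lysate (495 µg per sample, in Tris/CHAPS/IGEPAL buffer with protease inhibitors) was exposed in triplicate for 3 h to fragment at 200 µM or to vehicle, then to Biotin-Ahx-Ub-VS at 0.5 µM final for 1 h. Labelled DUBs were enriched on NeutrAvidin, digested with LysC and trypsin, and analysed by diaPASEF LC-MS/MS. Spectronaut label-free quantities were normalised to the global median, and values are average log2 ratios of fragment over vehicle from an unpaired t-test. Only proteins with ≥2 unique peptides were used.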

USP22 = target: T2, USP22 (UniProt Q9UPT9)
T2 sequence (whole entry): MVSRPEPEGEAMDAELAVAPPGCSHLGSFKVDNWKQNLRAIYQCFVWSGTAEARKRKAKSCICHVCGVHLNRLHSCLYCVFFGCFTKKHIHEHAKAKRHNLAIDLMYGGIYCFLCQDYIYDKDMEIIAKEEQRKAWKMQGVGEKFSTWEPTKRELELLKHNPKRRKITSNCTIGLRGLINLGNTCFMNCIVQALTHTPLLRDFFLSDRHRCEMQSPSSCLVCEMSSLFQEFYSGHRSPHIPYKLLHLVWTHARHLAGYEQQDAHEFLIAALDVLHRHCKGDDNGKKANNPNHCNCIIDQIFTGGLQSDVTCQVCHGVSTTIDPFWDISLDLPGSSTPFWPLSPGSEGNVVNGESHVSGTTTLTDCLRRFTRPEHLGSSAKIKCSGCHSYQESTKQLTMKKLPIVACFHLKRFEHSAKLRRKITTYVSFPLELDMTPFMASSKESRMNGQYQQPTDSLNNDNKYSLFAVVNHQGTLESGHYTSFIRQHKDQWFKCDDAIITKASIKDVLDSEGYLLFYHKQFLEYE
How it was run: as §1

USP24 = USP24 (UniProt Q9UPU5)
Sequence of USP24 (Q9UPU5 whole entry): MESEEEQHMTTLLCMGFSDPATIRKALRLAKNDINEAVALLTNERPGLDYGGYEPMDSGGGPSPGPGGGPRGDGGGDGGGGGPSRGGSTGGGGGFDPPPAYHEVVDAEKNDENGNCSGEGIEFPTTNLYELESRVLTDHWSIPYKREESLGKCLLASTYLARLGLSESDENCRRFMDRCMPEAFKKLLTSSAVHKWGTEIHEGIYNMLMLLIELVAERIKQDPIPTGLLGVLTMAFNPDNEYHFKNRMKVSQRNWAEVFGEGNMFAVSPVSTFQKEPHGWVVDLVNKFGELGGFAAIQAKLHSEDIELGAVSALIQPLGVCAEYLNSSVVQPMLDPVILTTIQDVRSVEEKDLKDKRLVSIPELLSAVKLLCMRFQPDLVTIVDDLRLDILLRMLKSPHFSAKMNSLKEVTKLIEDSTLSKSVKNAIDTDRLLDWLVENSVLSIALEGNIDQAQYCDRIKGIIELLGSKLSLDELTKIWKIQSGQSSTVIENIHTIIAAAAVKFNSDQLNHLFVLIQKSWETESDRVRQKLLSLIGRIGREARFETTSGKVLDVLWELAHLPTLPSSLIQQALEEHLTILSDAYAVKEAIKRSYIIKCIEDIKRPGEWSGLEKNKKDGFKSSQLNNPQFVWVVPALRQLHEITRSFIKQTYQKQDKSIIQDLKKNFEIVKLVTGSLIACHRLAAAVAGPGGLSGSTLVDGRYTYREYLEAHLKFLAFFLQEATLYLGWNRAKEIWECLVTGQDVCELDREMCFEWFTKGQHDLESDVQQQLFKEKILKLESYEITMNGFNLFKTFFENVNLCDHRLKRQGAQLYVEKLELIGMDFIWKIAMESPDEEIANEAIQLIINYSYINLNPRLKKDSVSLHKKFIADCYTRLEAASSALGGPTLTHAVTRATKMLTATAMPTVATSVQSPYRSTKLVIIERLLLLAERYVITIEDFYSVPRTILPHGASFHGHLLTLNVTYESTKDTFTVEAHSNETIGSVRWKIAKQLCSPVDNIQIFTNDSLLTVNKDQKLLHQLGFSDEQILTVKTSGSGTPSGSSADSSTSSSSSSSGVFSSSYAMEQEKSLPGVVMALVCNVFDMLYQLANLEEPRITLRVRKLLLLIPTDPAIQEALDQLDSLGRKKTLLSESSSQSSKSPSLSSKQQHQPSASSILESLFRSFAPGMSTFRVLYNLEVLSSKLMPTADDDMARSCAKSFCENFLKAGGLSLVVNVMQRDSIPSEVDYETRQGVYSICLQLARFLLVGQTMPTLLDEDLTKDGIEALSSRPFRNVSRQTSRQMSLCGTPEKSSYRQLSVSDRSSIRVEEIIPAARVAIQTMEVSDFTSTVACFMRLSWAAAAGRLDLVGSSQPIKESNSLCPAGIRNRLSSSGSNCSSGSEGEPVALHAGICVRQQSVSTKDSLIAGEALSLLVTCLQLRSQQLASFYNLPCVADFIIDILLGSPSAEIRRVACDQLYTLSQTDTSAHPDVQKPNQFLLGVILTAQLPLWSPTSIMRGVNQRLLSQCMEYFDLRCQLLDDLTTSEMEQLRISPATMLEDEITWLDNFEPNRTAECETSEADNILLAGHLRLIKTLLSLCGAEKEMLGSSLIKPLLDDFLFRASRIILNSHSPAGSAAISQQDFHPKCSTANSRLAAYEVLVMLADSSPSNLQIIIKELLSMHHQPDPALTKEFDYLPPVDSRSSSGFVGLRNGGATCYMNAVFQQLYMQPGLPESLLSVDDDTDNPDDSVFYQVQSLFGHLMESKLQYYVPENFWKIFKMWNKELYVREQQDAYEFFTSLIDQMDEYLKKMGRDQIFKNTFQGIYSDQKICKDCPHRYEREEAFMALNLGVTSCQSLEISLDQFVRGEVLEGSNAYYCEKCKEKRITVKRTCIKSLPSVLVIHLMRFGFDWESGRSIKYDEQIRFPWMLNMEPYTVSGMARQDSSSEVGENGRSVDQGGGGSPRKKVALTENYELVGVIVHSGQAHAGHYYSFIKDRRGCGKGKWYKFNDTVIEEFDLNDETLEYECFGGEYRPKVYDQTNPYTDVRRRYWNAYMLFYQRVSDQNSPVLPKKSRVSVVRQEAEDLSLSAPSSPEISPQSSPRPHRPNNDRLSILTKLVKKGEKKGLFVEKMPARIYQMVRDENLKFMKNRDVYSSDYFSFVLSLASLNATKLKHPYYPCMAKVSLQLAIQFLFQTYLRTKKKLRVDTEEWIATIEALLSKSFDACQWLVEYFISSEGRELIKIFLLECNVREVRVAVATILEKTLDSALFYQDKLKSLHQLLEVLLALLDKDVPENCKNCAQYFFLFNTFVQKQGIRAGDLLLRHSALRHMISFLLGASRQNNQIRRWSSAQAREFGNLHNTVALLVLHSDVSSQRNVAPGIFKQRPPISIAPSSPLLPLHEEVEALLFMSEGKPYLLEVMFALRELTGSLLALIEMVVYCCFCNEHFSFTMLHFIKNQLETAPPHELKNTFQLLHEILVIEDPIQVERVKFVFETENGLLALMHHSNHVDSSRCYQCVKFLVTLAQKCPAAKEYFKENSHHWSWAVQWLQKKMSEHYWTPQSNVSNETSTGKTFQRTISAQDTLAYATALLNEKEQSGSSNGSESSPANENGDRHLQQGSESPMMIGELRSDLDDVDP
How it was run: as §1

USP25 = target: T3, USP25 (UniProt Q9UHP3)
T3 sequence (whole entry): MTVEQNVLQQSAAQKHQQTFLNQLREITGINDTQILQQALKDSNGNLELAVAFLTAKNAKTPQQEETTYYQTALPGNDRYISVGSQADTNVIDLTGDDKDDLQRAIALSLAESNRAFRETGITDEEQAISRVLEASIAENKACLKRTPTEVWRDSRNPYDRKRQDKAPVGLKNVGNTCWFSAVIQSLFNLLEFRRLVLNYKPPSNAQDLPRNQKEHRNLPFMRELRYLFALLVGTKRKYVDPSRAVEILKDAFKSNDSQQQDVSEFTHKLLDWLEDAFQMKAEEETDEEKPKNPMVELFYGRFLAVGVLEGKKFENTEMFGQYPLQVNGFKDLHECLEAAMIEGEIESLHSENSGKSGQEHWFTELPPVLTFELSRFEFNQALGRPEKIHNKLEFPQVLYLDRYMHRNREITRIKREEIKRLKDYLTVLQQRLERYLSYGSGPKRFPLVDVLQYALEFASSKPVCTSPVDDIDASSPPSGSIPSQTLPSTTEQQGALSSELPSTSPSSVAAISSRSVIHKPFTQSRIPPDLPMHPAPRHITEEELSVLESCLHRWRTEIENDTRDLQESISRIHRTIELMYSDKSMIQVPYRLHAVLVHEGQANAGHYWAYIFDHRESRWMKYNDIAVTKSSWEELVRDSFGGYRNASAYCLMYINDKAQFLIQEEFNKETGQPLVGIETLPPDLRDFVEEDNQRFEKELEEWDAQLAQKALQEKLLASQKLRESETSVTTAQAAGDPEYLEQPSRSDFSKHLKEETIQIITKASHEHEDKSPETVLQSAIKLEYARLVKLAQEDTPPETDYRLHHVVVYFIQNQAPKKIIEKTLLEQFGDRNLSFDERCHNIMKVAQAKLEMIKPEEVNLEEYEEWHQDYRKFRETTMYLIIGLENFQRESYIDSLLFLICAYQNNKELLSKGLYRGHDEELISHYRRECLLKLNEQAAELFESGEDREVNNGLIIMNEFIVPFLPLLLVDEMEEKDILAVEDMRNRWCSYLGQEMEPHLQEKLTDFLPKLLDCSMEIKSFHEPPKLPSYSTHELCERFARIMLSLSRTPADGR
How it was run: as §1

USP28 = target: T4, USP28 (UniProt Q96RU2)
T4 sequence (whole entry): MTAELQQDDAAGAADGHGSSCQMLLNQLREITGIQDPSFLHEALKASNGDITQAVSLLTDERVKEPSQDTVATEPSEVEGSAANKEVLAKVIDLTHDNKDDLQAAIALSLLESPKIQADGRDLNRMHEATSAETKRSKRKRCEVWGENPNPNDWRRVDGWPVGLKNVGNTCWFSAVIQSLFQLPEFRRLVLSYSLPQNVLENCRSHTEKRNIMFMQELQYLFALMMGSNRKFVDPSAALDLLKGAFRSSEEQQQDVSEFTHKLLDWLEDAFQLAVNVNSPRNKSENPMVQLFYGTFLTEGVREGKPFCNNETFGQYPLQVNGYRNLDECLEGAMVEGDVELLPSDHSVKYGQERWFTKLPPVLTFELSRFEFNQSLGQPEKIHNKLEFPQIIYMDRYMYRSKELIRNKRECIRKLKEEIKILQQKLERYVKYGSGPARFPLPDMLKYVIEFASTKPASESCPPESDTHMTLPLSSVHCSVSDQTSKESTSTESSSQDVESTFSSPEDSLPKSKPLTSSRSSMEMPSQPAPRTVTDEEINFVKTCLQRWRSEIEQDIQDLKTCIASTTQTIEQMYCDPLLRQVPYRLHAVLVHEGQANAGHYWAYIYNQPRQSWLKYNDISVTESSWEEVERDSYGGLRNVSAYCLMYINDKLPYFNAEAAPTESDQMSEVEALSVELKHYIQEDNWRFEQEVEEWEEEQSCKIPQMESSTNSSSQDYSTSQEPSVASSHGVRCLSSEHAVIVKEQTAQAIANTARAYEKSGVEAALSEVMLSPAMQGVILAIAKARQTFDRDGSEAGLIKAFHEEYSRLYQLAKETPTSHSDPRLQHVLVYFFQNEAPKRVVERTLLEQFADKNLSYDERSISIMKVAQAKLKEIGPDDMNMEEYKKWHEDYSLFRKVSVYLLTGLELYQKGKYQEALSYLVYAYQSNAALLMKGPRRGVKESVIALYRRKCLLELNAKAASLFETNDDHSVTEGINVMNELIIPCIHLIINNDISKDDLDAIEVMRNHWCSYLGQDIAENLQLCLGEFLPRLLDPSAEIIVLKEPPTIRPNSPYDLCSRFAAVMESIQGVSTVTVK
How it was run: as §1

Measured: log2 ratio of Biotin-Ahx-Ub-VS probe labelling

O=C(CCl)NCc1ccc(N2CCOCC2)c(F)c1
inactive: USP19 0.108 | USP22 -0.359 | USP24 0.223 | USP25 -0.255 | USP28 -0.606
